From PMC4336329 (PLoS ONE, 2015)
Screen size: about 310,000 compounds; about 14,000 (4.5%) showed an effect of 50% or more. The effect is printed as a negative number. For the sample, strong results were picked, then their nearest neighbours and some compounds at random.

target: human ether-à-go-go-related gene (hERG) potassium channel (human, UniProt Q12809); assay: primary screen, population patch clamp on CHO cells stably expressing hERG; higher = less effect of the substance
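Also: peak tail current of the secondary pulse compared with the same well before compound.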

Chain of human ether-à-go-go-related gene (hERG) potassium channel (Q12809 whole entry, looked up): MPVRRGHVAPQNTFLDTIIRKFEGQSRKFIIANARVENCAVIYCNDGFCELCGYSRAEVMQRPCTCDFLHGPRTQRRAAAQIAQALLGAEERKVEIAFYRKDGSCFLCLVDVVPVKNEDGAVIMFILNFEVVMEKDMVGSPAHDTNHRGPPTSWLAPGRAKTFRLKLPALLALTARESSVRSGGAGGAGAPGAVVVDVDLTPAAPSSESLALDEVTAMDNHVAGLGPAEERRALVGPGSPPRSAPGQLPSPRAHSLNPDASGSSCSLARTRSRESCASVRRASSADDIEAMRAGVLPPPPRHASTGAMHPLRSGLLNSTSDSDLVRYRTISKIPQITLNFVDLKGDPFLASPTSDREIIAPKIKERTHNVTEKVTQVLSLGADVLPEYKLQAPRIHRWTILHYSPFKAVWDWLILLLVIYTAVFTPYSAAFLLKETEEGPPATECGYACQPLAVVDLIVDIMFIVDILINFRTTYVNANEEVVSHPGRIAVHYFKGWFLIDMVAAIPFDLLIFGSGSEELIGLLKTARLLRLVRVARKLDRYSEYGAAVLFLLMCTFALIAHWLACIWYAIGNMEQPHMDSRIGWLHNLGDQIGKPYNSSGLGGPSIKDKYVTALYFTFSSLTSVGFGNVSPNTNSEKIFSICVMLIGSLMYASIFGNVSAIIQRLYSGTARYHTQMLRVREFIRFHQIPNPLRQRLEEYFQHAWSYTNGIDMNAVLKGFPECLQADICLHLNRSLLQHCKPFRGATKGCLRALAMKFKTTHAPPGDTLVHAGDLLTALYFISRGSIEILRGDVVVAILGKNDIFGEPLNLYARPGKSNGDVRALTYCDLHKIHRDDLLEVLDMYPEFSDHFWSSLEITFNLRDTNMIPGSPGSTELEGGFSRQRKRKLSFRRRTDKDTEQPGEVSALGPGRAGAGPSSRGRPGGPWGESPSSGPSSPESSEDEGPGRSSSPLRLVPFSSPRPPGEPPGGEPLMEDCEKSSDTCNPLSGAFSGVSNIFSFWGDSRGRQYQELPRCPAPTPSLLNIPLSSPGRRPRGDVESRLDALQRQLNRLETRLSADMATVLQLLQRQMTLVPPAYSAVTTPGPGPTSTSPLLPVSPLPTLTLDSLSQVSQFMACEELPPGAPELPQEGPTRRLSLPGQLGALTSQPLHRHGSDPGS

Row | SMILES | hERG current change (%, negative = inhibition) at 10uM
1 | Cc1cc(NC(=O)c2nn3cccnc3c2Cl)no1 | 6.12%
2 | COC(=O)c1ccc(CN2CCCC(C(=O)Nc3cccc(-n4cccn4)c3)C2)cc1 (centres unmarked) | -27.4%
3 | CC(=O)[O-].[K+].c1ccc2c(c1)OCCOCCOc1ccccc1OCCOCCO2 | -74.7%
4 | Cc1cc(C)cc(NC(=O)COC(=O)Cn2cnc3c2c(=O)n(C)c(=O)n3C)c1 | -41.1%
5 | CCOc1cc(/C=N\NC(=O)CC(=O)NCCc2ccccc2)ccc1O | 1.94%
6 | CC(C)N(C)C(=O)CCc1nnc(CCc2c[nH]c3ccccc23)o1 | 6.75%
7 | CN(C)CCN(C(=O)c1cccs1)c1nc2cc3c(cc2s1)OCCO3.Cl | -23.6%
8 | O=C(Nc1cc(-c2nc3ncccc3o2)ccc1Cl)c1ccc2c(c1)OCO2 | 10.2%
9 | CC(=O)N1CCN(c2ccc([N+](=O)[O-])cc2C=C2C(=O)NC(=O)NC2=O)CC1 | -56.6%
10 | COc1cc2c(cc1OC)C(COc1ccc(F)cc1)NCC2 (centres unmarked) | -26.8%
11 | COCCNC(=O)c1cc2nc(-c3ccccc3)cc(C)n2n1 | 7.82%
12 | O=C(Nc1ccc2c(c1)OCO2)NC1CCN(Cc2ccccc2)CC1 | -24.8%
13 | Cc1nnc(SCC(=O)NC2CCCc3ccccc32)n1-c1ccccc1 (centres unmarked) | -0.602%
14 | COc1ccccc1N1CCN(C(=O)c2ccc(S(=O)(=O)N3CCCCCC3)cc2)CC1 | -39.8%
15 | O=c1cccc2n1CC1CC2CN(C(c2ccccc2)c2sc3ncnn3c2O)C1 (centres unmarked) | 15.1%
16 | Cc1ccc(NC(=O)N2CCc3ccccc3C2)cc1C | 15.2%
17 | COc1cccc(NC(=O)C2C3C=CC(C3)C2C(=O)O)c1 (centres unmarked) | 8.61%
18 | CC1CCN(C(=O)c2cccc(S(=O)(=O)N3CCN(c4ccccc4)CC3)c2)CC1 | 2.41%
19 | CC(=O)N1CCN(C(=O)c2cc(-c3ccc(Cl)s3)nc3ccccc23)CC1 | -51.8%
20 | CCOC(=O)C1(Cc2ccc(OC)cc2)CCN(C(=O)c2sc(C)nc2C)CC1 | 1.86%
21 | CCCn1c(=O)c2c(nc3n2CC(C)CN3Cc2ccccc2)n(C)c1=O (centres unmarked) | -39.4%
22 | C=C1CCN([C@@H](CC(C)C)C(=O)N2CCCC2)S(=O)(=O)c2ccccc21 | -54.7%
23 | CCCCCCn1c(SCCCC)nc2c1c(=O)[nH]c(=O)n2C | 1.97%
